GSIS activator: GLuc luminescence reporter in INS-1E cells, primary screen for activators of glucose-dependent secretion of insulin | INS-1E GLuc reporter insulin secretion, 2-3 h | hit rate 0.61% among 370,000 | activation, % at 16.6 µM;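 active = lowest replicate activation of at least 40%, so every replicate reaches that level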
MITF act: activators of MITF-driven TRPM1 promoter activity in SK-MEL-5 cells; AID 588334; activation, % at 12.5 µM; SK-MEL-5 TRPM1-promoter luciferase, 24 h; % of positive control, neutral wells = 0; hit rate 0.75% among 300,000;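 active = mean activation of at least 80% with every replicate also reaching 80%; inconclusive = mean reaches 80% but some replicate falls short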
Wnt act: activates Wnt/beta-catenin signaling in a reporter cell assay. activation, % at 9.35 µM. AID 743398. hit rate 1.2% among 300,000. activator, plate reader; in the data active = activation above about 30%, passing the limit was not always enough; inconclusive = no clear call, values can overlap the other calls
Env fusion inh: HIV envelope-mediated fusion inhibition; HeLa-JRFL Env/CEM21 cell fusion, luciferase; inhibition, % at 12.3 µM; hit rate 1.1% among 360,000; AID 651610;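 active = mean replicate inhibition score of at least 50 and every replicate individually at or above 50; inconclusive = only one of the two criteria met; inactive = mean below 50 and not all replicates reaching 50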
F508del corr: CFTR F508del correction in bronchial cells. AID 720511. activity (quench increase), % at 7.58 µM. CFBE cells, YFP halide quenching; stimulated with forskolin plus potentiator P3; % fluorescence drop versus neutral controls. hit rate 0.36% among 350,000;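 active = mean added fluorescence quench of at least 8% versus neutral control, with both replicates also reaching 8%; inconclusive = only one of the mean or replicate conditions met; inactive = mean below 8% and not both replicates reaching 8%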;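 also: cells transiently co-express mutant CFTR-F508del with the halide-sensitive YFP; corrector assay measuring rescue of mutant channel to the surface after 24 h compound exposure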
A number is an active result; n = inactive; u = inconclusive; x = no result given; ! = a repeat was not active; [ ] = another dose, or the depositor's remark. Only some compounds are listed: those with a hit (about 2.7% of all), similar ones and a draw of the others.

SMILES	GSIS activator	MITF act	Wnt act	Env fusion inh	F508del corr
COc1n[nH]c(C(=O)Nc2nc3ccccc3s2)c1[N+](=O)[O-]	n	n	53	n	n
COC(=O)c1cc2c(ccn2-c2ccc(F)cc2)n1Cc1ccc(OC)cc1	n	n	x	n	x
Cc1ccc(Cl)cc1NC(=O)c1ccc(CSc2nnnn2C)cc1	x	n	x	x	x
C[C@@H]1CN([C@@H](C)CO)C(=O)c2cc(NS(=O)(=O)c3cn(C)cn3)ccc2O[C@@H]1CN(C)S(=O)(=O)c1cn(C)cn1	n	x	x	n	n
C[C@H](NC(=O)C[C@H]1CC[C@@H](NC(=O)Cc2ccccn2)[C@H](CO)O1)c1ccccc1	n	x	x	n	n
COc1ccc(OCc2cc(C(=O)N3CCC(OC)CC3)no2)c2ccccc12	n	n	n	x	n
Cc1cccc(NC(=O)CSCC(=O)Nc2ccc(N3CCOCC3)cc2N2CCOCC2)c1	n	x	n	n	n
C[C@@H]1CCCCO[C@H](CN(C)C(=O)Nc2ccc3c(c2)OCO3)[C@@H](C)CN([C@@H](C)CO)C(=O)c2cc(NS(=O)(=O)c3cccs3)ccc2O1	n	x	x	n	n
O=C1NCCOCn2nncc2CC[C@@H]1Cc1ccccc1	n	x	x	x	x
C/C=C/c1ccc(C2[C@H]3CNC[C@@H]2N3Cc2cc(-c3ccccc3)on2)cc1 (stereo partly drawn)	71.6!	x	x	x	n
COc1ccc(/C=N/NC(=S)Nc2ccccc2[N+](=O)[O-])cc1O	n	n	n	n	8.8
CCN(CC)S(=O)(=O)c1ccc(NC(=O)Nc2cccc(C(F)(F)F)c2)cc1	x	x	x	96	x
COCC(=O)Nc1ccc2c(c1)C(=O)N(C)[C@H]1CC[C@H](CC(=O)NCCc3ccccc3)O[C@@H]1CO2	n	x	x	n	n
CCCC12CN3CCN(CC(C3)/C1=N\NC(=O)c1ccc(F)cc1)C2	n	n	n	n	n
CC(C)NC(=O)C1CCN(C(=O)c2ccc(-c3ccccc3)cc2)CC1	n	n	x	x	x
CCN(C(=O)C=Cc1ccco1)c1ccccc1	x	n	204.2	n	n
O=C(NCC1(O)CCCCC1)C1CCC(=O)N(Cc2ccccc2F)C1 (stereo not drawn)	54	n	n	n	n
COc1ccc(C2=Nc3ccc(C)cc3C(c3ccccc3)N2CC(=O)NN)cc1 (stereo not drawn)	n	n	n	n	n
COc1cc(Cl)ccc1OCc1cc(C(=O)N2CCCC(OC)C2)no1 (stereo not drawn)	n	n	45	n	n
O=C(C[C@@H]1CC[C@H]2[C@@H](COC[C@@H](O)CN2S(=O)(=O)c2ccc(Cl)cc2)O1)NCCN1CCCCC1	n	x	x	x	n
CC(C)CC1C(C#N)=C(N)Oc2n[nH]c(-c3ccccc3)c21 (stereo not drawn)	n	n	32	n	x
CCS(=O)(=O)N1CCc2nc(-c3ccccc3)sc2C1	n	121	39	n	n
CC(C)(C)n1ncc2c(=O)n(CC(=O)OCc3ccccc3)cnc21	n	n	x	x	x
Fc1ccc(-c2csc3nnc(SCc4cccnc4)n23)cc1	56	n	n	x	n
COc1ccc2c3c([nH]c2c1)[C@@H](CO)N(C(=O)C1CCOCC1)CC31CN(Cc2cccc(F)c2)C1	n	x	x	x	n
SMILES	GSIS activator	MITF act	Wnt act	Env fusion inh	F508del corr
CCCCCCCCn1ccc(=N)cc1	n	x	n	n	n
C[C@@H]1CN([C@@H](C)CO)C(=O)c2c(c3ccccc3n2C)-c2ccccc2CO[C@@H]1CN(C)C(=O)[C@H](C)c1ccccc1	n	x	x	x	n
CC(=O)c1ccc(-c2cnc3c(NC=O)cc(-c4ccccc4Oc4ccccc4)cn23)cc1	n	x	n	56.5	n
O=c1cc(-c2ccc3c(c2)OCCO3)oc2ccc(Cl)cc12	n	n	47	n	x
C[C@@H]1CN([C@@H](C)CO)C(=O)c2cc(NS(=O)(=O)c3ccc(Cl)cc3)ccc2O[C@@H](C)CCCCO[C@H]1CN(C)Cc1ccc2c(c1)OCO2	n	x	x	n	n
CCOc1ccc(/C=C/C(=O)c2cc(Br)ccc(=O)c2O)cc1	x	n	n	64.0	x
Cc1c(C(=O)NC2CCCCC2)oc2ccc(F)cc12	n	n	n	n	n
O=C(c1ccc2ncsc2c1)N1CCN(c2ccccc2Cl)CC1	n	n	n	n	n
CO[C@@H]1CN(C)C(=O)c2cc(NC(=O)NC(C)C)ccc2OC[C@@H](C)N(CCC(F)(F)F)C[C@@H]1C	n	x	x	n	n
CC(C)(C)NCC(=O)N/N=C/c1ccc(OCc2ccccc2)cc1	n	87	n	n	n
C[C@@H]1CN([C@H](C)CO)C(=O)c2cc(C3=CCCCC3)cnc2O[C@H]1CN(C)C(=O)CN1CCOCC1	171	x	x	n	n
COc1ccccc1CNC(=O)CC1C(=O)NCCN1C1Cc2ccccc2C1 (stereo not drawn)	n	n	n	n	n
COc1ccc(C(=O)c2sc(Nc3ccccc3)nc2N)cc1OC	43.2	n	n	n	n
Cc1ccc(S(=O)(=O)NN=Cc2ccccc2Cl)cc1	n	x	34	n	n
CC(NC(=O)c1csc2ccccc12)C1CCCO1 (stereo not drawn)	n	n	x	x	x
CC(C)NC(=O)Nc1cccc2c1O[C@H](CN(C)S(=O)(=O)c1cccs1)[C@@H](C)CN([C@@H](C)CO)C2=O	n	x	x	n	n
COc1ccc(CN2C[C@@H](C)[C@@H](OC)CN(C)C(=O)c3cc(NC(C)=O)ccc3OC[C@@H]2C)cc1	n	x	x	x	n
Cc1ccc(S(=O)(=O)NCc2cn3c(C)csc3n2)cc1	x	n	x	x	x
CC1=NN(c2ccccc2)C(=O)C1N=Nc1ccc(N)cc1 (stereo not drawn)	x	n	x	x	x
COc1ccc(-c2cn(Cc3ccc(C)cc3)nn2)cc1	n	86	n	n	n
CO[C@H]1CN(C)C(=O)c2ccc(NC(=O)C3CC3)cc2OC[C@H](C)N(Cc2cccc(F)c2)C[C@H]1C	n	x	x	n	n
O=C(Cc1ccccn1)N1CC(=O)N2[C@@H](CO)[C@H](c3ccc(C#CC4CCCC4)cc3)[C@@H]2C1	n	x	x	x	n
C[C@H](CO)N1C[C@H](C)[C@H](CN(C)C(=O)Nc2cccc3ccccc23)Oc2ncc(-c3ccc(F)cc3)cc2C1=O	n	x	x	39[16.7 µM]	n
Cc1ccc(-n2nc3c(c2NC(=O)c2ccco2)CS(=O)C3)cc1 (stereo not drawn)	n	n	n	88	n
C=CCSc1cc(C)nc2c(-c3ccccc3)cnn12	x	n	33	n	n
Cc1ccc(-c2ccc(C3[C@@H]4CN(Cc5cccc(F)c5)C[C@H]3N4)cc2)cc1 (stereo partly drawn)	997	x	x	x	n
CCOc1ccc(/C=N/NC(=O)c2cc(-c3ccco3)nc3ccccc23)cc1	69	n	n	n	x
C[C@@H]1CN([C@H](C)CO)C(=O)c2cc(NC(=O)CCCCCC(=O)Nc3ccccc3N)ccc2O[C@@H](C)CCCCO[C@@H]1CN(C)C(=O)C1CCCCC1	n	x	x	n	n
C[C@@H]1CN([C@H](C)CO)C(=O)c2cc(NC(=O)Nc3ccc(C(F)(F)F)cc3)ccc2O[C@H]1CN(C)C(=O)Nc1cccc2ccccc12	n	x	x	n	n

Bioassay records from PubChem.
